Laboratory results from PubChem BioAssay (NCATS).
Inconclusive results are not listed. Active and inactive are the calls of the source. The call rests on the fitted dose curve; in most records, active means well fitted inhibition curve with a large enough effect; inconclusive means small, poorly fitted or top-dose-only effect; inactive means flat fitted curve, though single readings scatter.

Columns and labels:
Assay in all cases: qHTS profiling for inhibitors of Plasmodium falciparum proliferation (AID 504749); further: nearly all actives have a fitted effect of over 60% in size
Details in all cases: P. falciparum in erythrocytes, SYBR Green DNA, 72 h; series mostly up to 28.7 µM
[1] = system: CP238
Method in brief: (§1)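 SYBR Green fluorescence of parasite DNA, read after lysis and overnight dark incubation, measured growth over 72 h in erythrocyte culture at 0.3% parasitemia and 2.5% hematocrit. Data normalised to DMSO and 0.29 uM artemisinin, with plate-drift correction.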

[2] = system: CP247
Method in brief: as §1

[3] = system: CP250
Method in brief: as §1

[4] = system: CP252
Method in brief: as §1

[5] = system: CP256
Method in brief: as §1

[6] = system: CP260
Method in brief: as §1

[7] = system: CP265
Method in brief: as §1

[8] = system: CP266
Method in brief: as §1

[9] = system: CP286
Method in brief: as §1

[10] = system: CP315
Method in brief: as §1

[11] = system: CP329
Method in brief: as §1

[12] = system: CP335
Method in brief: as §1

[13] = system: DIV14
Method in brief: as §1

[14] = system: DIV17
Method in brief: as §1

[15] = system: DIV30
Method in brief: as §1

[16] = system: Dd2
Method in brief: as §1

[17] = system: HB3
Method in brief: as §1

[18] = system: ICS
Method in brief: as §1

[19] = system: JCK
Method in brief: as §1

[20] = system: P94_40
Method in brief: as §1

[21] = system: PAD
Method in brief: as §1

[22] = system: PC15
Method in brief: as §1

[23] = system: PC26
Method in brief: as §1

[24] = system: PC49
Method in brief: as §1

[25] = system: SC27B
Method in brief: as §1

[26] = system: TAB113
Method in brief: as §1

[27] = system: TAB165
Method in brief: as §1

[28] = system: W2
Method in brief: as §1

Measured: Potency
Potency means the concentration at half of the fitted maximal effect.

OC[C@H](S)CS
active: [6] 0.891 µM | [9] 3.16 µM | [12] 3.38 µM | [13] 12 µM | [14] 3.38 µM | [16] 2.24 µM | [17] 2 µM | [18] 2.24 µM | [19] 10 µM | [22] 3.16 µM | [28] 2.39 µM
inactive: [1] | [2] | [3] | [4] | [5] | [7] | [8] | [10] | [11] | [15] | [20] | [21] | [23] | [24] | [25] | [26] | [27]
